The record followed here is PubChem BioAssay AID463173 (ICCB-Longwood Screening Facility, Harvard Medical School, 2010).

About 1,700 (3.3%) of roughly 52,000 compounds were called active. Many of the other results were omitted from the sample, so actives are more common in it than they were. Unmarked numbers belong to inactive results. Rule as the data show it: active = survival mostly below about 52% (no sharp cut-off); inactive = mostly above about 56%.

In the test the test system is Wild type. Description: S. aureus survival, RN4220 and DeltatarO strains – OD600, teichoic acid synthesis inhibitors, primary screen (AID 463173). The note with it: S. aureus RN4220 wild type/DeltatarO growth, OD600, 18 h, hits give low values, screened at 18.75 µg/mL (by protocol).
For `O=C(COc1ccccc1F)Nc1ccccc1OCc1cc(=O)n2ccccc2n1`, the survival is 79%.
Consider `CCOC(=O)c1ccccc1NC(=O)COc1ccccc1-c1nnc(-c2ccccc2)o1`, for which the survival was 22%.
For the molecule `COc1ccc(NC(=O)CC2C(=O)N(c3ccc(F)cc3)C(=O)N2Cc2ccco2)cc1` (stereo unspecified), the survival is 90%.
As to `CCC(=O)Nc1sc2c(c1C(=O)Nc1ccc(OC)cc1)CCC(C(C)(C)C)C2` (stereo unspecified), the survival was 2% (active).
With `CCOc1ccc(NC(=O)N(Cc2c[nH]c3ccccc23)C2CCCCC2)cc1`, the survival is 79%.
With `CC(C)(C)OC(=O)N1CCC(c2nnc(SCc3ccccc3F)o2)CC1`, the survival was 73%.
The result for `COc1cc(OC)c(NC(=O)CN(C)S(=O)(=O)c2ccc3c(c2)CCCC(=O)N3)cc1Cl` reads 1% (active); that for `O=C(c1ccco1)n1nc(-c2ccccc2)nc1NCc1ccc(F)cc1`, 73%; that for `CCCCn1c(C)nc2ccccc21`, 99%.
With `Cc1ccc(Cn2c(SCC(=O)NCc3ccccc3Cl)nc3ccsc3c2=O)cc1` the figure was -6% (active); with `COc1ccc(OCC(=O)N2CCN(C(=O)c3ccc(OC)c(OC)c3)CC2)cc1`, 134%; with `Cc1nc(N2CCCC2)c2c(C(=O)Nc3ccc(C)c(Cl)c3)c(C)oc2n1`, 130%.
As to `CC1=C(C(=O)Nc2ccc(C)cc2C)C(c2cccs2)n2nc(SCc3ccccc3Cl)nc2N1` (stereo unspecified), the survival is 76%.
Turning to `Cc1ccccc1NC(=O)C(Cc1ccccc1)N1Cc2ccccc2C1=O` (stereo unspecified), the survival was 76%.
For `Cc1ccc(Nc2c(-c3cccc(Cl)c3)nc3cccc(C)n23)cc1`, the survival was 22%.
On to `CC1(C)O[C@H]2[C@@H](O1)[C@@H](C(=O)Nc1ccc(F)c(F)c1)O[C@@H]1OC(C)(C)O[C@@H]12`, for which the survival is 106%.
`O=C(CSc1nc2cc(C(=O)NC3CCCC3)ccc2c(=O)n1CC1CCCO1)c1ccc(F)cc1` (stereo unspecified): the survival was 70%.
As to `CCN(CC)C(=O)c1c(NC(=O)c2cccc(C)c2)sc2c1CCC(C)C2` (stereo unspecified), the survival is 2% (active).
As for `COC(=O)c1c(NC(=O)COc2ccc(Cl)cc2)sc(C)c1C`, the survival was 73%.
For `Cc1ccc(-n2ncc3c(NCc4ccccc4)ncnc32)cc1Cl`, the survival is -6% (active).
As for `COc1ccc(C2C=C(c3ccc(Cl)c(Cl)c3)Nc3ncnn32)cc1` (stereo unspecified), the survival is 26%.
Regarding `COc1ccc(Nc2c(-c3ccccn3)nc3ccc(Cl)cn23)cc1`, the survival was 96%.
For `Cc1cc(OCC(=O)NCC2(N3CCN(C)CC3)CCCCC2)cc(C)c1Cl`, the survival was 80%.
`Cc1cc(C)cc(NC(=O)C(C)N2Cc3ccccc3C2=O)c1` (stereo unspecified): the survival was 63%.
As to `O=C(NCC12CC3CC(CC(C3)C1)C2)c1cc2nc(-c3ccc(Cl)cc3)cc(C(F)(F)F)n2n1`, the survival was 60%.
As for `Cc1ccccc1NC(=O)Cn1c(=O)n(CCCC(=O)NCc2ccc3c(c2)OCO3)c(=O)c2ccccc21`, the survival was 91%.
For the molecule `Cc1ccccc1C(=O)Nc1c(C)nc2ccccn2c1=O`, the survival was 10% (active).
As to `Cn1c(SCC(=O)c2ccc(F)cc2)nnc1-c1ccccc1Br`, the survival is 74%.
The result for `Cc1cc2ccccc2n1-c1ccc(C(=O)N2CCC(C(=O)NCc3ccccc3Cl)CC2)s1` reads 60%; that for `CCN1CCN(C(=O)Cn2ncc3c4ccccc4n(Cc4ccccc4F)c3c2=O)CC1`, 82%.
The result for `CN(C)c1ccc(-c2nnc3n(Cc4ccccc4)c(=O)c4ccccc4n23)cc1` reads 83%.
`CCN1CCN(c2cc(C)c3cc(NC(=O)/C=C/c4cccc(OC)c4OC)ccc3n2)CC1`: the survival was 83%.
The result for `COc1cccc(N2CCN(Cc3nnc(-c4ccc5c(c4)OCO5)o3)CC2)c1` reads 102%; that for `Cc1ccc(-n2ncc3c(N(CC(C)C)CC(C)C)ncnc32)c(C)c1`, 71%.
In the case of `COc1ccc(CCNc2nc(-c3ccc(OC)c(OC)c3)cc(C(F)(F)F)n2)cc1OC`, the survival is 0% (active).
Regarding `Cc1cc(C)n(-c2nc3ccccc3nc2Nc2cccc(C)c2C)n1`, the survival was 7% (active).
The result for `O=C(Nc1ccc(Br)cc1F)N1CCC(CN2CCc3ccccc3C2)CC1` reads 63%; that for `O=C(CSc1ncc2c(n1)-c1ccccc1N(Cc1ccccc1)S2(=O)=O)Nc1ccccc1`, -6% (active); that for `Cc1c(Cl)cccc1Nc1nn2c(=O)c3ccc(C(=O)NCCC4=CCCCC4)cc3nc2s1`, 74%.
As for `CCOC(=O)c1cccc(NC(=O)C(C)n2c(C)c3cnn(-c4ccccc4)c(=O)c3c2C)c1` (stereo unspecified), the survival was 128%.
On to `Cc1cc(C)cc(NS(=O)(=O)c2ccc3[nH]cc(C(=O)NC4CCCCC4)c(=O)c3c2)c1`, for which the survival was 27%.
In the case of `Cc1cccc(N2CCN(C(=O)c3cccn4c(=O)c5cc(Cl)ccc5nc34)CC2C)c1` (stereo unspecified), the survival is 65%.
Consider `COc1ccc(NC(=O)c2cn(-c3ccccc3)nc2-c2ccc(C)cc2)cc1`, for which the survival is 93%.
Take `COc1ccc(NC(=O)CSC2=Nc3ccccc3C3=NC(CCC(=O)NCc4ccco4)C(=O)N23)cc1` (stereo unspecified): the survival was 60%.
On to `N#CCNC(=O)c1sc2ccccc2c1Cl`, for which the survival is 107%.
As to `Cc1ccc(NC(=O)Cc2coc3ccc(C(C)C)cc23)cc1Cl`, the survival was 53%.
For the molecule `COc1ccc(C(C)NC(=O)CN(c2cc(OC)ccc2OC)S(=O)(=O)c2ccccc2)cc1` (stereo unspecified), the survival is 76%.
The result for `O=C(Nc1cc(F)ccc1F)c1ccc(CN2CC(=O)N3CCCCC3C2=O)cc1` (stereo unspecified) reads 76%.
With `CNC(=O)c1c(NC(=O)c2ccc(S(=O)(=O)N3CCCC(C)C3)cc2)sc2c1CCC2` (stereo unspecified), the survival was 101%.
As for `Cc1ccc(C)c(NC(=O)Cn2c(=O)n(Cc3ccco3)c(=O)c3oc4ccccc4c32)c1`, the survival was 87%.
Turning to `Cc1cc(C)cc(-n2ccnc(NCCc3ccccc3)c2=O)c1`, the survival is 75%.
For the molecule `O=C(NCC1(c2ccccc2)CCCC1)C(=O)Nc1cccc(Br)c1`, the survival was 96%.
`COc1ccccc1NC(=O)CSc1ncc2c(n1)-c1cc(Cl)ccc1N(C)S2(=O)=O`: the survival is 73%.
As for `Cc1ccc(CNc2ncnc3c2nnn3C)cc1`, the survival is 49%.
On to `COc1ccc(C2=C/C(=C/c3ccco3)C(=O)O2)cc1`, for which the survival was 117%.
On to `CCOc1ccccc1NS(=O)(=O)c1c(C(=O)OC)sc2cccc(F)c12`, for which the survival is -3% (active).
With `CC(=O)c1cccc(-n2c(=O)c3c4c(sc3n(Cc3ccccc3Cl)c2=O)CN(C(C)=O)CC4)c1` the figure was 88%; with `COc1ccc(C)cc1-n1c(-c2ccc(Cl)cc2)cc2c1CC(C)(C)CC2=O`, 94%.
In the case of `COc1ccc(C2C=C(c3ccccc3)Nc3nc(NS(=O)(=O)c4ccc(C)cc4)nn32)cc1` (stereo unspecified), the survival was 66%.
Consider `COc1cc(C(=O)N(CCc2ccccc2)C2CC3CCC(C2)N3C)cc(OC)c1OC` (stereo unspecified), for which the survival is 104%.
In the case of `Oc1ccc(Nc2nc(-c3ccc(Cl)cc3)nc3ccccc23)cc1`, the survival is 3% (active).
With `Cc1ccc(C)c(N2CCN(C(c3ccccc3)c3nnc(-c4ccccc4F)o3)CC2)c1` (stereo unspecified) the figure was 53%; with `CC(C)(C)c1ccc(C(=O)NC2(C(F)(F)F)NC(=O)N(CCc3ccccc3)C2=O)cc1` (stereo unspecified), 43%; with `Fc1ccc(-n2ncc3c(N4CCCCCC4)ncnc32)cc1`, 82%.
In the case of `COc1ccc(CCNC(=O)CCc2c(C)nc3c(-c4ccc(F)cc4)c(C)nn3c2C)cc1OC`, the survival was 137%.
On to `Cc1ccc(-c2nn3c(-c4ccccc4C)nnc3c3ccccc23)cc1`, for which the survival was 51%.
Turning to `Cc1ccc(Nc2nc3nonc3n3cnnc23)cc1Cl`, the survival is 88%.
The result for `Cc1cnc2c(c1SCC(=O)N(C)c1ccccc1)c(=O)n(C)c(=O)n2C` reads 100%.
For the molecule `Cc1nc2sc(C(N)=O)c(N)c2c(-c2ccc(Br)cc2)c1C(=O)Nc1ccc(Cl)cc1`, the survival was -7% (active).
For `COc1ccc(NC(=O)CCc2nc3cccnc3n2-c2ccccc2)c(OC)c1`, the survival was 68%.
As to `O=C(c1[nH]c2ccccc2c1Sc1ccc(Cl)cc1)N1CCCCC1`, the survival was 48%.
On to `Cc1cc(C)c2nc(NC(=O)c3ccc(S(=O)(=O)N4CCC(C)CC4)cc3)sc2c1`, for which the survival was 79%.
The result for `COc1ccccc1OC(C)C(=O)Nc1cccc(-c2nc3ccccc3s2)c1` (stereo unspecified) reads 29%; that for `CCOc1ccc(CNC(=O)c2ccccc2NC(=O)c2nsc3ccccc23)cc1`, -6% (active); that for `CCCCNc1cc(N2CCN(C3CCCCC3)CC2)c2noc3c2c1C(=O)c1ccccc1-3`, -1% (active).
For the molecule `CCOc1cccc(C2c3c(oc4cc(C)c(C)cc4c3=O)C(=O)N2c2nc(C)c(C)s2)c1` (stereo unspecified), the survival is 71%.
Turning to `NC(=O)C1CCN(C(=O)c2ccc3c(c2)N(Cc2cccc(Cl)c2)C(=O)c2ccccc2S3(=O)=O)CC1`, the survival was 69%.
As to `COc1cccc(NS(=O)(=O)c2ccc3[nH]cc(C(=O)NCCc4ccc(C)cc4)c(=O)c3c2)c1`, the survival was 124%.
Turning to `COc1cccc(N2CCN(C(=O)c3c4c(nc5ccccc35)C(=O)N(C3CCCCC3)C4)CC2)c1`, the survival is 88%.
With `CC(C)(C)c1ccc(S(=O)(=O)N2CCC(c3ccncc3)CC2)cc1` the figure was 120%; with `Brc1cccc(-c2nn(-c3ccccc3)c3c2cnc2cc4c(cc23)OCO4)c1`, 86%; with `Cc1ccc(-n2c(=O)[nH]c3cc(C(=O)NCCc4ccccc4)ccc3c2=O)cc1`, 85%.
Consider `CCCNC(=O)CCCN1C(=O)CCn2nc(-c3cccn3C)cc21`, for which the survival was 71%.
The result for `CC(=O)Nc1ccc(S(=O)(=O)Nc2ccc(-c3cn4c(C)csc4n3)cc2)cc1` reads 69%.
Consider `CCn1cc(C(=O)NCCc2ccccc2)c(=O)c2cc(S(=O)(=O)N3CCOCC3)ccc21`, for which the survival is 85%.
On to `CCOC(=O)C1CCCN(S(=O)(=O)c2ccc3[nH]c(=O)oc3c2)C1` (stereo unspecified), for which the survival is 88%.
As for `Cc1ccc(C)c(Nc2ncnc3c2cnn3-c2ccc(F)cc2)c1`, the survival was -3% (active).
The result for `Cc1ccc2ncc(S(=O)(=O)c3ccccc3)c(N3CCCCC3C)c2c1` (stereo unspecified) reads 0% (active); that for `CCOc1ccc(N=C(c2ccccc2)N2CCOCC2)cc1`, 99%; that for `CCn1cc(S(=O)(=O)c2cc(C)cc(C)c2)c(=O)c2cc(F)c(N3CCCCC3)cc21`, 82%.
For the molecule `COc1ccc(OCCCn2c(=O)oc3ccc(C)cc32)cc1`, the survival was 2% (active).
